# uPA surface inh: inhibitors of cell surface uPA generation; cell surface uPA generation assay, qHTS; Potency, µM (doses to about 38.3 µM), inactives show at the highest dose activity change, negative = inhibition, usual class: inhibitors; 330,000 tested, 0.31% active; AID 540303; active means well fitted inhibition curve with a large enough effect; inconclusive means small, poorly fitted or top-dose-only effect; inactive means no such curve, though single readings can be large or run the other way; tested in mouse RAW 264.7 cells; further: potency means the concentration at half of the fitted maximal effect; on the % scale 0 is the no-effect control and ±100 the full control effect; nearly all actives have a fitted effect of over 55% in size
# TCR activator: activates T cell receptor signaling; primary human leukocytes, anti-CD3, IL-2 HTRF, 48 h; Potency, µM (series often up to 9.22 µM), for inactives: top-dose activation of IL-2 secretion, hits mostly activators; 330,000 tested, under 10 active; AID 504894; further: % of control where 0% means no effect
#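 Using a-CD3 beads without co-stimulation, primary human leukocytes were exposed to compounds for 48 hr. An HTRF IL-2 kit measured the cytokine, with europium-to-d2 energy transfer producing emission at 665nm upon 320nm excitation.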
# ClpP mod: qHTS Assay for Activators of ClpP; purified B. subtilis ClpP, FRET peptide cleavage, 20 min; Potency, µM (top dose mostly 57.5 µM), for inactives: at the top dose activity change, negative = active; 340,000 tested, 1.9% active; AID 651965, 2013; active means well fitted falling curve with a large enough effect; inconclusive means small, poorly fitted or top-dose-only effect; inactive means no such curve, though single readings can be large or run the other way; further: potency means the concentration at half of the fitted maximal effect; the source files actives as falling curves though it sought activators and does not explain the sign; nearly all actives have a fitted effect of over 65% in size
# Target sequence (P80244 whole entry, looked up): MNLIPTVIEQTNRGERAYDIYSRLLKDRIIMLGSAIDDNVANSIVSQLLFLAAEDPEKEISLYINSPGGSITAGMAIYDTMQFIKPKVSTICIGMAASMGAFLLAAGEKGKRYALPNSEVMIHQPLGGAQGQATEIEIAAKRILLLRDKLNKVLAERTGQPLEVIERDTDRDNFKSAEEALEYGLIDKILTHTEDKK
#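 ClpP 10 microg/mL final, pH 8 Tris/KCl buffer with BSA, glycerol, Tween-20; compound pinned in; FRET-FV substrate; RT 20 min; Ex320/Em430; ΔFRET vs ADEP 5.8 microM, DMSO, no enzyme.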
# Sfp PPTase inh: blocks B. subtilis Sfp PPTase activity. AID 1490. 310,000 tested, 3.5% active. Biochemical Sfp PPTase activity, qHTS. Potency, µM, without a hit: largest response in the series, negative = inhibition, usual class: inhibitors;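 further: the enzyme is Sfp with the accession as filed and its product quenches rhodamine fluorescence; potency means the concentration at half of the fitted maximal effect; 0% = enzyme reaction without inhibitor and -100% = no enzyme wells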
#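 Reaction rates are the 30-min fluorescence difference (ex 525, em 598 nm) in wells containing 15 nM Sfp, 5 uM rhodamine-CoA and 12.5 uM BHQ-2-YbbR at pH 7.6 with 10 mM MgCl2.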
# Numbers without * were called inactive; ? = inconclusive; nt = not tested or not shown; ! = not confirmed by another sample; [ ] = dose if it differs, or a comment. Most compounds without a hit are left out; they make up all but 4.2% or so of the library. Unless noted, the call rests on the fitted dose curve; in most records, active means well fitted curve in the direction sought with a large enough effect; inconclusive means small, poorly fitted or top-dose-only effect, or another doubt; inactive means no such curve, though single readings can be large; an effect the other way counts as inactive or inconclusive.
SMILES,uPA surface inh,TCR activator,ClpP mod,Sfp PPTase inh
CC(C)(C)OC(=O)N1CCC(c2c(C(=O)NCc3ccc4c(c3)OCO4)cnn2-c2ccc(F)cc2F)CC1,nt,nt,2%,nt
Cc1cc(OCc2cn(CC(=O)c3ccc(O)cc3)nn2)ccc1[N+](=O)[O-],5%,1%,-2%,nt
COc1ccc(NC(=O)/C(Cl)=C(/Cl)S(=O)Cc2ccccc2Cl)cn1 (centres undefined),21%,-2%,nt,22µM*
O=C(Cc1ccc(Cl)cc1)NNC(=O)C1CC=CCC1C(=O)O (centres undefined),nt,nt,nt,16%
CCC(Sc1nc(N)c(NC(=O)c2ccc(Br)o2)c(=O)[nH]1)C(=O)O (centres undefined),3%,-10%,1%,10%
O=C(OCc1ccccc1)c1cn(-c2ccccc2)nc1-c1ccncc1,-4%,-75%,-2%,89µM*
CS(=O)(=O)N(Cc1ccc(C(=O)NN=C2CCCC2)cc1)c1ccccc1,0%,1%[46.1 µM],-1%,12%
CCOC(=O)c1ccc(NC(=O)CCc2nc(-c3ccc(C)cc3)no2)cc1,nt,-2%,-2%,?
CCOC(=O)[C@@H](NC(=O)/C=C/[C@H]1O[C@@H](n2ccc(=O)[nH]c2=O)[C@H](O)[C@@H]1O)C(C)C,nt,nt,0%,nt
COc1ccc(CN2CCN(Cc3c[nH]c4ccccc34)CC2)cc1OC,nt,nt,0%,nt
COC(=O)c1cc2nc(-c3ccccc3)cc(C)n2n1,-4%,-45%,?,-5%
CC(C)(C)c1csc(NC(=O)c2cccnc2)n1,2%,0%,0%,9%
Cc1ccc(Cl)cc1NC(=S)Nn1cnnc1,-3%,2%,-2%,11%
CCOC(=O)c1sc(=S)n(CC)c1NC(=O)c1ccccc1C,-18%,6%,-1%,6%
Cc1ccccc1OCCNC(=O)CNC(=O)c1ccccc1O,nt,6%,28µM*,14%
CCc1nnc(NS(=O)(=O)c2ccc(NC(=S)NC(=O)/C=C/c3ccccc3)cc2)s1,-4%,0%[46.1 µM],-2%,-8%
CC(C)c1c(O)c(-c2cc3c(c(C(C)C)c2O)CCC2C(C)(C)CCC[C@@]32C)cc2c1CCC1C(C)(C)CCC[C@@]21C (some centres undefined),nt,nt,nt,-1%
COc1cccc(NC(CNS(=O)(=O)c2ccc(Cl)cc2)c2ccccc2)c1 (centres undefined),nt,nt,1%,nt
COc1cccc(-n2c(SCC(=O)Nc3cc(C)on3)nc3c([nH]c4ccccc43)c2=O)c1,31%,-10%[46.1 µM],-21%,25µM*
O=C(NCCn1cc(SCc2ccc(F)cc2)c2ccccc21)c1c(F)cccc1F,10µM*,3%,1%,-3%
COc1ccccc1NC(=O)C1=C(C)Nc2nnnn2C1c1ccccc1OC (centres undefined),4%,-2%,-10%,11%
COc1cccc(-n2c(C)c3c(OC)cccc(=O)c3c2C)c1,-2%,0%,nt,50µM*
CCC(C(=O)N1CCN(c2ccccc2)CC1)n1nc(C)c2sc3ccccc3c2c1=O (centres undefined),nt,nt,-7%,nt
c1cc(-c2cnn3cc(-c4ccc(OCCN5CCCCC5)cc4)cnc23)ccn1,nt,nt,nt,-3%
CCCn1c(N)c(N(CCOC)C(=O)c2cc3c(s2)CCC(CC)C3)c(=O)[nH]c1=O (centres undefined),-2%,-46%,13µM*,nt
SMILES,uPA surface inh,TCR activator,ClpP mod,Sfp PPTase inh
COc1cc2nc(Nc3cccc(F)c3)nc(N)c2cc1OC,3%,2%,32µM*!,?
CCC(=O)Nc1ccc2c(c1)C(=O)N(C)C2=O,3%,-3%,28µM*,11%
O=C(NCSc1ccnc(SCNC(=O)c2ccccc2)n1)c1ccccc1,-8%,0%[46.1 µM],0%,-19%
O=C(CSc1ccccc1C(=O)NCCCN1CCCC1=O)NCc1ccco1,4%,-2%,-20%,45µM*
O=C(Cn1c(-c2ccco2)nc2ccccc21)N1CCCCC1,-2%,4%,16µM*,?
CCC(C)(C)NC(=O)CN(Cc1ccccc1Cl)C(=O)CCC(=O)Nc1cc(C)ccn1,2%,7%,nt,20µM*
COc1ccccc1-c1ccc(=O)n(CC(=O)NC2CCc3ccccc32)n1 (centres undefined),-3%,-4%,-2%,35µM*
CCC1=C(c2ccc(C)cc2)S(=O)(=O)N=C1N1CCC(C(=O)Nc2ccccc2F)CC1,nt,nt,-2%,nt
CN(CCC#N)S(=O)(=O)c1ccc2[nH]cc(C(=O)NCCc3ccccc3)c(=O)c2c1,0%,2%[46.1 µM],28µM*,8%
CN(C)/C=C/C(=O)c1ccc(Cl)cc1Cl,7%,0%,nt,24%
CCCCCC(O)C=CC1C(O)CC(O)C1CC=CCCCC(=O)O (centres undefined),nt,nt,-1%,nt
CC(C)CC(=O)/C(=C\c1ccc(Cl)cc1Cl)n1cncn1,7.1µM*,2%[46.1 µM],0%,32µM*
Cc1ccc(S(=O)(=O)Nc2cccc3ccc[n+](C)c23)cc1,nt,nt,nt,-11%
Cc1cccc2nc(-c3cccc(NC(=O)c4ccc(Cl)cc4)c3)cn12,-28%,12%,38%,9%
C=CCOc1ccc(C2OC34CCCCC3C(C#N)(C#N)C2(C#N)C(=N)O4)cc1 (centres undefined),1%,-3%,22µM*,-5%
C(=C\c1nnc(-c2cccs2)o1)/c1ccccc1,-19%,-1%,14µM*,9%
N#Cc1c(NCCN)nc(NCc2ccccc2)c2c1CCN(Cc1ccccc1)C2,12%,2%,29%,-29%
O=S(=O)(Nc1nc2ccccc2nc1Nc1cccc(S(=O)(=O)N2CCCCC2)c1)c1ccccc1,-3%,-3%[46.1 µM],25µM*,-12%
COc1ccccc1CCNC(=O)CSc1ccc(-c2ccco2)nn1,2%,7%,nt,22µM*
CC(=O)Nc1ccc(Nc2nc(-c3sc(NC(C)=O)nc3C)cs2)cc1,-10%,8%,nt,?
O=C1ON=C(c2ccccc2)/C1=C\c1ccco1,17%,2%,0%,14µM*
O=C(O)c1cn(-c2ccc(N3CCCC3)c(F)c2)c2c(F)c(F)c(F)cc2c1=O,0%,0%,nt,1%
COc1ccc(C2C(C#N)=C(N)Oc3cc(C)n(Cc4ccco4)c(=O)c32)cc1 (centres undefined),-5%,nt,-6%,32µM*
CCCn1c(=O)[nH]c(=O)c2c1nc(-c1ccc3c(c1)OCCO3)n2CCN1CCOCC1,0%,3%,32µM*,5%
Cn1c(=O)[nH]c(=O)c2c1nc(N/N=C/C(Br)=C/c1ccccc1)n2CCO,-5%,6%,nt,56µM*
SMILES,uPA surface inh,TCR activator,ClpP mod,Sfp PPTase inh
NC(C(=O)O)c1ccc(P(=O)(O)O)cc1 (centres undefined),nt,nt,nt,56µM*
CCc1cc2c(=O)c(-c3cnn(-c4ccccc4)c3)coc2c(CN2CCOCC2)c1O,-1%,-5%,?,-11%
CCCC1C2CN(C(C)C)CC=C2C(C#N)=C(N)C1(C#N)C#N (centres undefined),-6%,1%,28µM*,-6%
COc1ccc(CC(=O)N2CCN(c3ccccc3F)CC2)cc1OC,-8%,-3%,nt,13%
CCOc1nc(-c2ccccc2)ccc1-c1noc(-c2cccs2)n1,nt,6%,25µM*,?
CCOC(=O)c1cnc2ccc(C(=O)OC)cc2c1Nc1ccccc1CC,nt,nt,-2%,nt
CC1(C)Cc2c(c(N3CCOCC3)nc3sc(C(=O)Nc4cccc(Cl)c4)c(N)c23)CO1,12%,9%,?,45µM*
Cc1ccc2c(C)c(C(=O)N3CCN(Cc4ccc5c(c4)OCO5)CC3)oc2c1C,2%,1%,0%,79µM*
O=C(CC1Sc2ncnn2C1=O)Nc1ccc(Cl)cc1 (centres undefined),-3%,-4%,nt,35µM*

# Compound activity (PubChem BioAssay)
